NadD inh: inhibitors of S. aureus NadD, primary screen, biochemical, colorimetric, uHTS; inhibition, % at 20 µM; hit rate 0.78% among 360,000; purified NadD enzyme, colorimetric absorbance read-out; in the data active = inhibition above about 26%
DAGLB inh: DAGLB lipase inhibitors, primary screen, biochemical, fluorescence, HTS. hit rate 0.059% among 340,000. inhibition, % at 5.17 µM. HEK293T DAGLB membrane lysate, EnzChek fluorogenic substrate; in the data active = inhibition above about 34%;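 note: 0% = enzyme with vehicle and 100% = wells lacking enzyme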
Neddylation inh: inhibitors of cullin neddylation, primary screen, biochemical, TR-FRET, uHTS, NAE and Ubc12; inhibition, % at 25 µM; hit rate 0.58% among 360,000; in the data active = inhibition above about 36%
Target sequence (P61081 whole entry, looked up): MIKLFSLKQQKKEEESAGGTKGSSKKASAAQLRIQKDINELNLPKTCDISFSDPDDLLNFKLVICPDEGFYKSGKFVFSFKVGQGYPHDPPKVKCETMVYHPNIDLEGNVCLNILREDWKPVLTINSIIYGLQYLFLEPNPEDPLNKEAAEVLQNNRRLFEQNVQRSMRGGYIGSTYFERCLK
Target sequence (Q13564 whole entry, looked up): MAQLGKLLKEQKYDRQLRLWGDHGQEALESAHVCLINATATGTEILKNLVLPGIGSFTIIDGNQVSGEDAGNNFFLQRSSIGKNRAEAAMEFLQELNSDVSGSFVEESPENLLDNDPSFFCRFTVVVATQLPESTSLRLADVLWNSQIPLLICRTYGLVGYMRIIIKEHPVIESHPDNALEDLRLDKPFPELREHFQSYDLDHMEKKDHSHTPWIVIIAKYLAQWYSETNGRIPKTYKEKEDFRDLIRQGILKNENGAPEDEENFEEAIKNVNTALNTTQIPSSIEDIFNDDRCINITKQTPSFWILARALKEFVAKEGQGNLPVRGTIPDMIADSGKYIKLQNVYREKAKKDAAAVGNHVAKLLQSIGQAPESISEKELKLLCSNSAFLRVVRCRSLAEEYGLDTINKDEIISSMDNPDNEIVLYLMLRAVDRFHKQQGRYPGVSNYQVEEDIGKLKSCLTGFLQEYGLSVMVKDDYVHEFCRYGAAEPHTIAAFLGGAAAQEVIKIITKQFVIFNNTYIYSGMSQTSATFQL
HGIII-sPLA2 inh: human group III sPLA2 inhibitors, primary screen, biochemical, QFRET, BODIPY PC-A2 liposome substrate. Group 3 secretory phospholipase A2 (Homo sapiens), Q9NZ20. QFRET BODIPY PC-A2 liposome hydrolysis, fluorescence. inhibition, % at 12.2 µM. hit rate 0.56% among 370,000;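 active = inhibition above mean plus 3 SD of compounds lying within the high and low control bounds, cut at about 19% in these data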;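 note: 0% = median of test compound wells and 100% = no enzyme DMSO wells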
ARNT TACC3 PPI: disruptors of ARNT/TACC3 protein interaction, primary screen, biochemical, AlphaScreen, single concentration; Transforming acidic coiled-coil-containing protein 3 (Homo sapiens), Q9Y6A5; AlphaScreen His-ARNT PAS-B/GST-TACC3 binding, luminescence; TACC3 fragment carries E629A point mutation; inhibition, % at 9.99 µM; hit rate 0.66% among 390,000; AID 623870, 2012;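 active = mean inhibition of replicates at least 50% and at least half of replicates each reaching 50%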;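 note: 0% = complete ARNT plus TACC3 wells and 100% = ARNT alone without TACC3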
NadD conf: inhibitors of S. aureus NadD, confirmation, biochemical, colorimetric, single concentration | shares compounds with NadD inh | purified S. aureus NadD, colorimetric enzyme assay | inhibition, % at 20 µM | hit rate 13% among 2,000 | AID 624309, 2012; in the data active = inhibition mostly above about 42%, no sharp cut-off; inactive = mostly below about 42%
ARNT Alpha ctr: AlphaScreen signal interference compounds, dose response, artefact control for ARNT-TACC3 interaction inhibitor project, biochemical, luminescence, cherry-pick | shares compounds with ARNT TACC3 PPI | His-ARNT PASB-GST AlphaScreen artifact counter-screen | AC50, µM (titrated, usually from 68 µM), without a hit: top-dose activity change, negative = signal decrease | hit rate 50% among 1,200;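 active = every separate test run was called active for a drop in luminescence, with AC50 within twice the top valid dose, actives reach about 71 µM in these data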
hGIII sPLA2 conf: human group III sPLA2 inhibitors, confirmation, biochemical, QFRET, triplicate | shares compounds with HGIII-sPLA2 inh | recombinant hGIII-sPLA2, BODIPY PC-A2 QFRET fluorescence | inhibition, % at 12.2 µM | hit rate 34% among 2,000 | AID 743280, 2014;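 active = mean inhibition across triplicates above the hit cutoff set in the earlier primary screen, cut at about 19% in these data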;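 note: 0% = enzyme with DMSO and 100% = DMSO wells lacking enzyme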
BODIPY interf: 535nm fluorescence optical interference, confirmation, artefact control for HGIII-sPLA2 inhibitor project, biochemical, QFRET; shares compounds with HGIII-sPLA2 inh; BODIPY FL product fluorescence interference; inhibition, % at 12.2 µM; hit rate 8.5% among 2,000; AID 743282, 2014;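 active = average inhibition above the solvent-only control mean plus 3 SD, cut at about 6% in these data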;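 note: 0% = DMSO with substrate plus product and 100% = DMSO with substrate alone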
Starred values were filed as active, the others as inactive; . = no result shown; ! = not confirmed by another sample; [ ] = remark or other dose. Shown are actives, neighbours in structure and some others; about 2% of the full set was active somewhere.

SMILES	NadD inh	DAGLB inh	Neddylation inh	HGIII-sPLA2 inh	ARNT TACC3 PPI	ARNT Alpha ctr	others
CC(C)(C)c1ccc(Oc2cccc(C3CC(=O)C(C4NCCc5ccccc54)C(=O)C3n3cncn3)c2)cc1 (configuration not stated)	41*	3	4	-12	-4	.	NadD conf=41
O=C(Nc1ccc2ccccc2n1)c1cc(-c2ccccc2)on1	.	.	.	.	.	3%[38 µM]
CCCC(=O)NC(c1ccccc1)c1ccc2cccnc2c1O (configuration not stated)	5	14	-3	29*	61*	28µM*	hGIII sPLA2 conf=17;BODIPY interf=-11
NC(Cc1ccc(C(F)(F)F)cc1)c1csc(NC(=O)Nc2ccccc2Oc2ccccc2)n1 (configuration not stated)	34*	.	-5	7	.	.	NadD conf=9
Cc1ccccc1/C=N/n1c(-c2cc(-c3ccccc3)n[nH]2)n[nH]c1=S	53*	7	7	26*	-8	.	NadD conf=22;hGIII sPLA2 conf=-70;BODIPY interf=6
Cc1ccc(Nc2nnc(SCC(=O)Nc3ncc(S(=O)(=O)c4ccc([N+](=O)[O-])cc4)s3)s2)cc1	45*	4	-5	20*	-18	.	NadD conf=8;hGIII sPLA2 conf=-30;BODIPY interf=4
COc1ccc(C=Nc2ccc3[nH]ncc3c2)c(O)c1	-1	-1	24	2	-4	.
O=C1COc2ccc(S(=O)(=O)N3CCCC3)cc2N1	-2	1	-2	0	-6	.
Cc1ccc(C)c(N2CCN(C(=O)c3ccc4nc(-c5ccco5)c(-c5ccco5)nc4c3)CC2)c1	64*	11	25	20*	-9	.	NadD conf=12;hGIII sPLA2 conf=6;BODIPY interf=-23
CC(C)(C)CCNC(=O)c1cc(-c2ccccc2)on1	.	.	.	.	.	68µM*
CCN(CC)S(=O)(=O)c1cccc(C(=O)Nc2cc3oc4ccccc4c3cc2OC)c1	-2	0	31	14	-3	.
O=c1[nH]c(NNC(=S)NCc2ccccc2)nc2c1C1(CCCCC1)Cc1ccccc1-2	37*	3	34	23*	-8	.	NadD conf=53*;hGIII sPLA2 conf=32*;BODIPY interf=9.4*
N#Cc1cccnc1N1CCN(C(=O)c2cccc3c2C(=O)c2ccc(-c4ccc(F)cc4OCc4ccccc4)cc2S3(=O)=O)CC1	31*	1	-3	-9	2	.	NadD conf=0
O=C(NNC(=O)c1cc2cc(Br)ccc2oc1=O)c1ccc(O)cc1O	29*	26	-22	20*	0	.	NadD conf=58*;hGIII sPLA2 conf=26*;BODIPY interf=0
COc1cccc(/C=N/n2c(-c3n[nH]c4c3CCC4)n[nH]c2=S)c1O	3	1	18	12	34*	-12%
CC(=O)NC1=NC(=O)/C(=C/c2cn(C(C)=O)nc2-c2ccccc2)S1	4	3	-12	-4	54*	-16%
CCCNC(=O)C[C@H]1CC[C@@H]2[C@H](COc3ccc(NC(=O)c4ccc5c(c4)OCO5)cc3C(=O)N2C)O1	.	.	.	.	-5	.
COCC#Cc1cnc2c(c1)C(=O)N([C@H](C)CO)C[C@H](C)[C@@H](CN(C)S(=O)(=O)c1cn(C)cn1)O2	.	.	.	.	-3	.
Cc1cccc(-c2nnn3c2nc(NCCc2ccc(S(N)(=O)=O)cc2)c2ccccc23)c1	34*	0	-293	22*	-12	.	NadD conf=11;hGIII sPLA2 conf=-6;BODIPY interf=-2
CCCNC(=O)C[C@H]1CC[C@H]2[C@@H](COC[C@@H](O)CN2C(=O)Nc2c(C)noc2C)O1	.	.	.	.	13	.
CC1CCCCC1NC(=O)COC(=O)c1c2c(nc3ccccc13)/C(=C\c1ccco1)CC2 (configuration not stated)	79*	16	8	-1	-1	.	NadD conf=51*
Cc1sc(NC(=O)CN2CCCC2)nc1-c1ccc2c(c1)CCN2C(=O)c1cccc(F)c1	16	2	-5	-10	13	.
O=C(NCCCO)c1cc(-c2ccccc2)on1	.	.	.	.	.	-2%[38 µM]
O=C(N/N=C/c1cccc2nccnc12)c1ccccc1O	-5	1	-38	4	59*	30µM*
COc1ccc(-c2csc(Nc3ccc(S(N)(=O)=O)cc3)n2)cc1	45*	-1	14	-3	-4	.	NadD conf=47
SMILES	NadD inh	DAGLB inh	Neddylation inh	HGIII-sPLA2 inh	ARNT TACC3 PPI	ARNT Alpha ctr	others
COc1ccccc1NC(=O)c1c(Nc2ccccc2F)sc(C(=O)Nc2cccc(Cl)c2)c1N	43*	-14	-8	-5	-7	.	NadD conf=41
CC(=O)Oc1ccc(C(=O)[C@H]2[C@H]3C(=O)N(c4ccc5ccccc5c4)C(=O)[C@H]3[C@@H]3C=CC=NN32)cc1	40*	7	-15	-21	-5	.	NadD conf=16
CCOC(=O)c1ccc(-c2ccc(N3C(c4ccsc4)=Cc4ccc(F)cc4C3c3c[nH]c4ccc(C#N)cc34)cc2)cc1F (configuration not stated)	30*	.	.	7	.	.	NadD conf=10
O=C(N[C@H]1CC[C@@H](CCn2cc(-c3ccccn3)nn2)O[C@H]1CO)c1ccccc1	.	.	.	.	81*	33µM*
O=C(C[C@H]1C=C[C@@H](NC(=O)C2CC2)[C@@H](CO)O1)Nc1nccs1	.	.	.	.	34*	-3%[38 µM]
COc1ccc(OC)c2nc3c(C(=O)NCCN(C)C)cccc3nc12	-1	0	-33	3	20*	-5%
CCOc1ccc(NC(=O)NCc2ccccn2)cc1	-4	1	4	2	-5	.
CC=Cc1ccc2n(c1=O)C[C@H]1[C@H](CO)[C@@H](C(=O)NCC(F)(F)F)N(C(=O)c3cccnc3)[C@@H]21 (mixture of isomers)	.	.	.	.	-3	.

Compound activity (PubChem BioAssay)
